# Columns and labels:
# Settings in all cases: concentration: 1 μM, replicates: in singlicate; n = 1
# TNNI3K = system: TNNI3K
# TRKA = system: T1, TRKA
# T1 construct: gene NTRK1
# TRKB = system: TRKB
# TRKC = system: T2, TRKC
# T2 construct: gene NTRK3
# TRPM6 = system: TRPM6
# TSSK1B = system: TSSK1B
# TSSK3 = system: TSSK3
# TTK = system: TTK
# TXK = system: TXK
# [1] = system: TYK2(JH1domain-catalytic)
# 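Also: KINOMEscan kinase panel screen.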
Compound,%Inh (TNNI3K) [%],%Inh (TRKA) [%],%Inh (TRKB) [%],%Inh (TRKC) [%],%Inh (TRPM6) [%],%Inh (TSSK1B) [%],%Inh (TSSK3) [%],%Inh (TTK) [%],%Inh (TXK) [%],%Inh [1] [%]
Cc1ccc(S(=O)(=O)Nc2ccc(Nc3nccc(Nc4cccc5[nH]ncc45)n3)cc2)cc1 [GSK581271],7,0,33,24,11,4,11,0,77,42
COc1ccc(CNC(=O)NC2CCN(c3ccnc(Nc4ccc(F)cc4)n3)CC2)cc1 [GSK1379788],0,0,0,6,0,1,18,0,3,21
Clc1ccc(-c2nn3ncccc3c2-c2ccnc(Nc3ccc4c(c3)OCCO4)n2)cc1 [GW829116],0,0,0,0,7,0,0,2,0,0
Nc1ncnc2c1nc(-c1ccccc1)n2-c1ccccc1 [SKF-97293],0,37,48,36,50,2,22,0,15,68
C[C@@H]1CC[C@@H](C(=O)Nc2ccccc2)CN1c1cc(-c2ccc3c(N)n[nH]c3c2)nc(N)n1 [GSK2286062],0,12,0,13,0,0,0,9,0,15
CCc1ccc(-c2ccc3c(c2)-c2c(cnn2C)S(=O)(=O)N3C)cc1,0,0,0,0,1,5,0,0,0,0
Nc1ncc(-c2cccnc2)c2scc(-c3ccc4c(c3)CCN4C(=O)Cc3ccccc3)c12 [GSK683281],20,22,0,0,40,20,22,0,10,11
Fc1ccc(-c2ncn(C3CCNCC3)c2-c2ccnc(Oc3ccc(-c4ccccc4)cc3)n2)cc1 [SB-245391],42,13,0,19,19,0,15,22,8,32
O=C(Nc1cccc(Oc2ccc3nc(NC(=O)C4CC4)cn3n2)c1)c1ccccc1C(F)(F)F,4,0,0,0,0,7,0,26,17,5
CSc1cccc2c(-c3ccncn3)c(-c3ccc(F)cc3)nn12 [GW514786],6,16,0,0,17,0,22,8,0,0
COc1cccc(C2=C(Nc3ccc(Cl)c(C(=O)O)c3)C(=O)NC2=O)c1 [SB-390769],13,0,48,34,0,30,16,0,3,100
CC(=O)Nc1nc2cnc(Nc3cc(NC(=O)c4cccc(C5(C#N)CC5)c4Cl)ccc3C)nc2s1,18,0,0,0,0,0,0,21,33,0
CC(C)(C)c1ccc2nccc(Nc3cccc(O)c3)c2c1 [GW856795],0,72,40,31,0,0,60,0,79,42
Cl.c1ccc(-c2ccc3c(Nc4ccc5[nH]ncc5c4)ccnc3c2)nc1 [GW440137],0,0,16,17,25,12,7,3,74,14
c1ccc(-c2cnc3nccnn23)cc1 [AH20685],0,0,17,0,29,0,9,0,0,0
COC(=O)Nc1nc2cc(Oc3ccc(NC(=O)Nc4cc(C(F)(F)F)ccc4F)cn3)ccc2[nH]1.Cl.Cl [GW681170],92.9,100,97.4,97,29,0,16,43,0,14

Compound,%Inh (TNNI3K) [%],%Inh (TRKA) [%],%Inh (TRKB) [%],%Inh (TRKC) [%],%Inh (TRPM6) [%],%Inh (TSSK1B) [%],%Inh (TSSK3) [%],%Inh (TTK) [%],%Inh (TXK) [%],%Inh [1] [%]
CN(c1ccc(NC(=O)Nc2cc(C(F)(F)F)ccc2F)cc1)c1ccnc(Nc2ccc(S(N)(=O)=O)cc2)n1 [GW809893],93.3,100,97.6,98.7,31,5,9,22,26,44
Cc1ccc(C(=O)Nc2ccc(Nc3ccnc4cc(-c5nccs5)ccc34)cc2O)cc1.Cl [GW494702],6,60,20,25,29,13,6,0,52,42
Cn1cc(-c2[nH]c3cc(NC(=O)[C@H](N)C4CCCCC4)cc4c3c2C=NNC4=O)cn1,54,91.6,64,57,11,73,23,0,32,95.1
O=C(Nc1cccc(-c2nn3ccccc3c2-c2ccnc(Nc3cccc(C(F)(F)F)c3)n2)c1)c1c(F)cccc1F [GSK292658],0,0,0,0,11,2,5,20,48,20
CCn1c(-c2nonc2N)nc2c(C#CC(C)(C)O)ncc(OCCCCN)c21.O=C(O)C(F)(F)F.O=C(O)C(F)(F)F [GSK507274],9,0,19,1,0,80,99.5,21,49,33
Cn1cc(-c2ccc3c(c2)CCN3C(=O)Cc2cccc(F)c2)c2c(N)ncnc21 [GSK2603358],0,34,55,50,0,5,11,67,25,22
COc1ccc(Nc2nccc(N3CCC(NC(=O)Nc4cccc(OC)c4)C3)n2)cc1 (centres unmarked) [GSK1379742],0,54,40,76,0,0,18,0,0,24
CN(C)S(=O)(=O)c1cc(-c2ccc3nccc(-c4cccc(S(N)(=O)=O)c4)c3c2)cnc1N [GSK1669921],8,87,0,48,4,3,18,47,26,13
COc1cc(Nc2nccc(N3CCC(NC(=O)Nc4cccc(C(C)=O)c4)C3)n2)cc(OC)c1OC (centres unmarked) [GSK1379753],9,62,63,92.3,41,6,9,21,0,45
CC(C)c1nc(-c2cccc(NS(=O)(=O)c3c(F)cccc3F)c2F)c(-c2ccnc(Nc3ccc(N4CCOCC4)nc3)n2)s1 [GSK2008607],92.7,87,0,51,57,0,34,82,95.2,94.9
CN1CCN(Cc2cccc(-c3ccc4c(Nc5ccc(Oc6ccccc6)cc5)ccnc4c3)c2)CC1 [GW578342],6,43,0,19,39,0,6,0,5,8
C[C@@H](Oc1cc(-n2cnc3cc(-c4ccnc(NCCS(C)(=O)=O)c4)ccc32)sc1C(N)=O)c1ccccc1Cl [GSK907232],31,91,39,30,0,11,9,0,28,12
CNC(=O)c1ccccc1Nc1nc(Nc2ccc(N3CCOCC3)cc2)ncc1Cl.Cl [GSK1576028],50,100,96.6,97.1,75,15,17,95,97.6,99.9
COc1cc(Nc2ncc3c(C)nc(-c4cc5ccccc5[nH]4)n3n2)cc(OC)c1OC [GW869516],33,4,0,0,0,6,0,36,10,0
COc1ccc(-c2coc3ccc(-c4nnc(SCc5ccc(OC)c(C(F)(F)F)c5)o4)cc23)cc1,0,5,10,0,1,0,0,1,0,27
COc1cc(Nc2nccc(-c3c(-c4cccc(NC(=O)c5c(F)cccc5F)c4)nn4ccccc34)n2)cc(OC)c1OC [GSK323521],3,78,35,40,16,0,20,10,0,0

# Reference: PMC5540273 (PLoS ONE, 2017)
